Several values for one entry are separate records, joined by “and”; a condition that tells them apart may be missing. Identical values can stand only once. Values without a mark were called inactive. Records with an inconclusive call do not appear. Activity calls are given as the source filed them. Calls come from the whole dose curve; as a rule, active = well fitted curve in the direction sought with a large enough effect; inconclusive = small, poorly fitted or top-dose-only effect, or another doubt; inactive = no such curve, though single readings can be large; an effect the other way counts as inactive or inconclusive.

The nature of test [1]: Primary qHTS for inhibitors of nuclear receptor binding SET domain protein 2 (NSD2) in an RCH-ACV wild type WT cells (2C) (AID 1645877). Note: nearly all actives have a fitted effect of over 70% in size. Note: potency is the fitted concentration of half-maximal effect. In general terms: Quantitative high-throughput screening tests each substance at several concentrations.
The target in test [2] is Glutathione peroxidase 1 (Homo sapiens) (UniProt P07203). Put plainly: Primary qHTS Assay for Inhibitors of Recombinant Selenoprotein Glutathione Peroxidase 1 (GPX1) (AID 1845191). Note: nearly all actives have a fitted effect of over 65% in size. The gist of the method:
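Recombinant GPX1 (10 nM final) was preincubated with compound for 30 min at room temperature, then reacted with 1 mM GSH, 0.5 mM CHP, 0.5 mM NADPH and 100 nM glutathione reductase; NADPH fluorescence (340/450 nm) was read at 0 and 15 min.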

In test [3] the target is Phospholipid hydroperoxide glutathione peroxidase GPX4 (Homo sapiens) (UniProt P36969). Put plainly: Primary qHTS Assay for Inhibitors of Recombinant Selenoprotein Glutathione Peroxidase 4 (GPX4) (AID 1845192). Note: nearly all actives have a fitted effect of over 65% in size. The gist of the method: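 GR-coupled readout: 100 nM GR, 1 mM GSH, 0.5 mM NADPH; NADPH fluorescence (ex 340/em 450 nm) read at t=0 and after 15 min RT. GPX4 200 nM, preincubated 30 min with compound; substrate 0.5 mM CHP.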

In test [4] the target is Luciferin 4-monooxygenase (Photinus pyralis) (UniProt P08659). Put plainly: Primary firefly luciferase (FLuc) qHTS assay for identification of artifact compounds. (AID 1845220). Note: nearly all actives have a fitted effect of over 60% in size. The gist of the method: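 qHTS, 15 min compound preincubation with substrate (10 uM luciferin, 10 uM ATP) at RT, then 10 nM FLuc; 5 min; luminescence; % inhibition vs no-enzyme/DMSO controls, 4-parameter Hill fit.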

For test [5], the system named is Nanoluciferase (engineered Oplophorus gracilirostris luciferase). Put plainly: Primary Nanoluciferase (NLuc) qHTS assay for identification of artifact compounds. (AID 1845222). Note: series mostly up to about 54 µM. The gist of the method:
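Luminescence read-out of secreted NLuc in S16 cell conditioned medium (1:55); compounds tested with 15 min RT preincubation, then Nano-Glo substrate 1:100, 5 min. % inhibition vs no-enzyme and DMSO controls, 4-parameter Hill fit.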

The nature of test [6]: Primary redox qHTS assay for identification of artifact compounds. (AID 1845223). The method, boiled down:
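Amplex Red (25 uM) and HRP (250 mU/mL) in HBSS, with compounds for 15 min, then 250 uM DTT for 30 min, room temperature, dark. Fluorescence 525/598 nm read; normalized to DMSO and 10 uM DA3003; Hill fit.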

Chain of Phospholipid hydroperoxide glutathione peroxidase GPX4 (Homo sapiens) (P36969 whole entry, looked up): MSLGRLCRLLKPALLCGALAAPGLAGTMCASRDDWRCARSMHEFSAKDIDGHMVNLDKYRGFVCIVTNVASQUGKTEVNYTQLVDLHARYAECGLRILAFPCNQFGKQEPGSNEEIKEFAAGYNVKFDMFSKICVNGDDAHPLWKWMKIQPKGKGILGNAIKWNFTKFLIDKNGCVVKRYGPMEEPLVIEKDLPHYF
Chain of Glutathione peroxidase 1 (Homo sapiens) (P07203 whole entry, looked up): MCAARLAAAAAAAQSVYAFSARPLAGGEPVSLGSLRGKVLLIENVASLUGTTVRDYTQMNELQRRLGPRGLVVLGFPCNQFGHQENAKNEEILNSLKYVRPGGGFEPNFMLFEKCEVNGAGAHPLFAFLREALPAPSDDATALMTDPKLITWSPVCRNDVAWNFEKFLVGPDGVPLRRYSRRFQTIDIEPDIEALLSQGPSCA

Turning to `O=C(O)c1ccc(OC2OC(CO)C(O)C(O)C2O)cc1` (configuration not stated), the Potency result in test [1], in test [2], in test [3], in test [4], in test [5] and in test [6] was “inactive” in each case.
As to `O=S(=O)(NCC1CC1)c1ccc(Nc2nccc(N3CCCc4cc(O)ccc43)n2)cc1`, the Potency in test [1] is 1.15 µM (active). Moreover, the Potency result in test [2], in test [3], in test [4], in test [5] and in test [6] was “inactive” each time.
Consider `Cc1onc(C(=O)N2CCN(C(c3ccc(Cl)cc3)c3ccc(Cl)cc3)CC2)c1[N+](=O)[O-]`, for which, in test [1], the Potency was 0.145 µM (active). Moreover, the Potency result in test [2], in test [3], in test [4], in test [5] and in test [6] was “inactive” in each case.
Take `CN1CCN(c2ccc(C(=O)Nc3n[nH]c4ccc(Cc5cc(F)cc(F)c5)cc34)c(NC3CCOCC3)c2)CC1`: in test [1], the Potency is 3.65 µM (active) and 4.17 µM (active) and 6.51 µM (active). Besides, the Potency result in test [2], in test [3], in test [4], in test [5] and in test [6] was “inactive” throughout.
For the compound `CC1C(OC(=O)c2ccccc2)C(O)C2C(C(=O)O)=COC(OC3OC(CO)C(O)C(O)C3O)C12` (configuration not stated), the Potency entry in test [1], in test [2], in test [3], in test [4], in test [5] and in test [6] was “inactive” each time.
Consider `O=C1NC(Cc2c[nH]c3ccccc23)C(=O)NC1Cc1c[nH]c2ccccc12` (configuration not stated), for which the Potency entry in test [1], in test [2], in test [3], in test [4], in test [5] and in test [6] was “inactive” each time.
For `C[C@H]1O[C@@H](O[C@H]2CC[C@@]3(C)C(CC[C@]4(C)C3CC=C3C5CC(C)(C)CC[C@]5(C(=O)O)CC[C@]34C(=O)O)C2(C)C)[C@H](O)[C@@H](O)[C@@H]1O` (some centres not stated), the Potency result in test [1], in test [2], in test [3], in test [4], in test [5] and in test [6] was “inactive” throughout.
Consider `c1ccc(N2CCN(CCc3nn[nH]n3)CC2)cc1`, for which the Potency entry in test [1], in test [2], in test [3], in test [4], in test [5] and in test [6] was “inactive” throughout.
As to `C/C(=C/CO)CC[C@@H]1[C@@](C)(O)CCC2C(C)(C)CCC[C@]21C` (some centres not stated), the Potency result in test [1], in test [2], in test [3], in test [4], in test [5] and in test [6] was “inactive” each time.
On to `COc1cc(Br)c(Nc2nc(-c3c(C)nc4ncccn34)cs2)c(Br)c1`, for which the Potency in test [1] was 2.05 µM (active). Besides, the Potency entry in test [2], in test [3], in test [4], in test [5] and in test [6] was “inactive” each time.
For the compound `Cn1c(=O)cc(N2CCCC(N)C2)n(Cc2cc(F)ccc2C#N)c1=O` (configuration not stated), the Potency result in test [1], in test [2], in test [3], in test [4], in test [5] and in test [6] was “inactive” each time.
In the case of `COc1cc(C(=O)O)ccc1OC1OC(CO)C(O)C(O)C1O` (configuration not stated), the Potency entry in test [1], in test [2], in test [3], in test [4], in test [5] and in test [6] was “inactive” throughout.
`CC(O)/C=C/C1C(C)C(O[C@@H]2O[C@H](CO)[C@@H](O)[C@H](O)[C@H]2O)C(O)CC1(C)C` (some centres not stated): the Potency entry in test [1], in test [2], in test [3], in test [4], in test [5] and in test [6] was “inactive” in each case.
As for `COC(=O)C1=CO[C@@H](O[C@@H]2O[C@H](CO)[C@@H](O)[C@H](O)[C@H]2O)[C@H]2[C@@H]1C=C[C@@]21C=C([C@H](C)O)C(=O)O1`, the Potency entry in test [1], in test [2], in test [3], in test [4], in test [5] and in test [6] was “inactive” throughout.
Take `COc1cc2c(cc1OC)[C@@H]1[C@H](O)[C@@H](OC)C=C3CCN(C2)[C@H]31`: the Potency in test [1] was 4.5 µM (active). The Potency entry in test [2], in test [3], in test [4], in test [5] and in test [6] was “inactive” in each case.
Regarding `COC(=O)c1ccccc1O[C@@H]1O[C@H](CO)[C@@H](O)[C@H](O)[C@H]1O[C@@H]1O[C@@H](C)[C@H](O)[C@@H](O)[C@H]1O`, the Potency entry in test [1], in test [2], in test [3], in test [4], in test [5] and in test [6] was “inactive” in each case.
On to `COC(=O)C1=CO[C@@H](O[C@@H]2O[C@H](CO)[C@@H](O)[C@H](O)[C@H]2O)C2C1C(=O)C[C@H]2C` (some centres not stated), for which the Potency result in test [1], in test [2], in test [3], in test [4], in test [5] and in test [6] was “inactive” each time.
As to `C=CC(C)(C)c1[nH]c2cc3c(cc2c1CC1NC(=O)C2CCCN2C1=O)C=CC(C)(C)O3` (configuration not stated), the Potency entry in test [1], in test [2], in test [3], in test [4], in test [5] and in test [6] was “inactive” in each case.
Consider `O=C(OC[C@@]1(O)CO[C@@H](O[C@H]2[C@H](Oc3ccc(O)cc3)O[C@H](CO)[C@@H](O)[C@@H]2O)[C@@H]1O)c1ccc(O)cc1`, for which the Potency result in test [1], in test [2], in test [3], in test [4], in test [5] and in test [6] was “inactive” each time.
Regarding `C/C(=C\CCC(C)CCO)C(=O)OC1(C)CCC2C(C(=O)O)=COC(OC3OC(CO)C(O)C(O)C3O)C21` (configuration not stated), the Potency result in test [1], in test [2], in test [3], in test [4], in test [5] and in test [6] was “inactive” in each case.
For the compound `CC(=O)c1ccc2c(c1)C(O)C(C(C)(C)O)O2` (configuration not stated), the Potency result in test [1], in test [2], in test [3], in test [4], in test [5] and in test [6] was “inactive” each time.
On to `CC(=O)NC1C(OC(C)(C)C2CCC3(C)C=C(C4CCC5C4(C)CC(O)C4OC(C(C)(C)O)CCC45C)CCC3O2)OC(CO)C(O)C1O` (configuration not stated), for which the Potency result in test [1], in test [2], in test [3], in test [4], in test [5] and in test [6] was “inactive” each time.

(Values after PubChem BioAssay (NCATS).)
